Compound activity as filed in PubChem.
WRN helicase inh: blocks human WRN helicase | Q14191 | WRN helicase unwinding, fluorescent forked duplex, kinetic | Potency, µM (titrated, usually from 114 µM), without a hit: at the top dose activity change, negative = inhibition, usual class: inhibitors | actives 0.46% (n = 360,000); further: on the % scale 0 is the no-effect control and ±100 the full control effect; nearly all actives have a fitted effect of over 55% in size
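Kinetic red-fluorescence monitoring (525/598 nm) tracks WRN helicase activity after 100 nM fluorophore-quencher forked duplex and 2 mM ATP are added to 20 nM enzyme pretreated 15 min at room temperature with compound.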
POLI inh: DNA polymerase iota (human) inhibition; Q9UNA4; AID 588590; Pol iota fluorescent replication assay, 10 min; actives 1% (n = 390,000); Potency, µM (highest dose often 115 µM), without a hit: at the highest dose activity, negative = inhibition, usual class: inhibitors
Target sequence (Q9UNA4 whole entry, looked up): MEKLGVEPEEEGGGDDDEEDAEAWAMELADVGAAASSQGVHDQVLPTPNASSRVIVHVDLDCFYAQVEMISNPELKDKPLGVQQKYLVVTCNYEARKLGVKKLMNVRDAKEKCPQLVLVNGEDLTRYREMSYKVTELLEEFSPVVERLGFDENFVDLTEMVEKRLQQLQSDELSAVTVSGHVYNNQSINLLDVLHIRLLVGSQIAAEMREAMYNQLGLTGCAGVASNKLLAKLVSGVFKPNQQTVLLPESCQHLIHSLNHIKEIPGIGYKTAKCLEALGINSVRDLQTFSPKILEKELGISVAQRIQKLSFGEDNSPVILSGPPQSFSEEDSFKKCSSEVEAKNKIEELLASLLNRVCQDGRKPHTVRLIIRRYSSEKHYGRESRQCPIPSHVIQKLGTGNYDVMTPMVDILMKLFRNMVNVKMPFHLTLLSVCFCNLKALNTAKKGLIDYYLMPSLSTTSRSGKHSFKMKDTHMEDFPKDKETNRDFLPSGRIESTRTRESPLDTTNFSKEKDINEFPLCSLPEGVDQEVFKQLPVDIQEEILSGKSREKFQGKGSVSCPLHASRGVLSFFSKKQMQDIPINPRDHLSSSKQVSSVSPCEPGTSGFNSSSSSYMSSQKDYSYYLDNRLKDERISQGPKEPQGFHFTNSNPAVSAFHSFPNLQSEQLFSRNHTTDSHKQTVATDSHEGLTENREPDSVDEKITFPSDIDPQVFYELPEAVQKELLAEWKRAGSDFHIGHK
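Pol iota at 10 nM preincubated 15 min with compounds at room temperature; reaction started with fluorescent substrate, 50 nM final. Fluorescence read kinetically at 0 and 10 min; buffer-only wells as negative control.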
POLK inh: blocks human DNA polymerase kappa activity. Q9UBT6. purified Pol kappa, fluorescent DNA synthesis assay, 10 min. Potency, µM (highest dose often 107 µM), for inactives: at the highest dose activity, negative = inhibition, most hits filed as inhibitors. actives 0.53% (n = 400,000). AID 588579; further: on the % scale 0 is the no-effect control and ±100 the full control effect
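10 nM Pol kappa was preincubated with compounds for 15 min at room temperature. Reaction started with 50 nM (final) substrate. Fluorescence read kinetically at 0 and 10 min.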
Pol eta inh: DNA polymerase eta (human) inhibition. Q9Y253. Potency, µM (series often up to 114 µM), for inactives: top-dose activity change, negative = inhibition, usual class: inhibitors. AID 588591. recombinant Pol eta, fluorescent DNA replication assay. actives 1.2% (n = 390,000); further: on the % scale 0 is the no-effect control and ±100 the full control effect
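Pol eta at 10 nM preincubated with compounds 15 min at room temperature; reaction started with fluorescent substrate (50 nM final) and read kinetically at 0 and 10 min.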
Pol beta inh: blocks human DNA polymerase beta activity; Pol beta primer extension/strand displacement, fluorescence kinetic; Potency, µM (series often up to 114 µM), for inactives: top-dose activity change, negative = inhibition, usual class: inhibitors; actives 1.3% (n = 340,000); further: on the % scale 0 is the no-effect control and ±100 the full control effect
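Values derive from four-parameter Hill fits of normalized kinetic data: reads at 0 and 10 min following addition of 50 nM substrate to 10 nM Pol beta preincubated 15 min with compound.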
Starred values were filed as active, the others as inactive; ? = inconclusive; . = no result shown; [ ] = remark or other dose. Sampled rows, rich in hits. Any-hit rate of the full collection: about 2.3%. The call rests on the fitted dose curve; in most records, active means well fitted curve in the direction sought with a large enough effect; inconclusive means small, poorly fitted or top-dose-only effect, or another doubt; inactive means no such curve, though single readings can be large; an effect the other way counts as inactive or inconclusive. Potency means the concentration at half of the fitted maximal effect.

SMILES	WRN helicase inh	POLI inh	POLK inh	Pol eta inh	Pol beta inh
CCc1ccc(-c2nc(CS(=O)CC(=O)NCc3ccco3)c(C)o2)cc1 (centres undefined)	-5.0%	12.0%	-10.0%	89.1µM*	?
CCOc1ccc(Oc2ccccc2NS(=O)(=O)c2ccc(CCC(=O)O)cc2)cc1	0.3%[11.6 µM]	15.9%	-12.1%	35.5µM*	.
CN(C)CCN1C(=O)c2cccc3cc([N+](=O)[O-])cc(c23)C1=O	-20.6%	79.4µM*	?	?	.
CN1CCc2nc3sc(C(=O)C45CC6CC(CC(C6)C4)C5)c(N)c3cc2C1	?	0.0%	?	?	50.1µM*
Cn1cccc1CC(=O)N/N=C/c1ccco1	-0.7%	22.1%	-27.3%	-8.3%	?
CCCN1C(=O)c2ccccc2NC1c1ccc(OC)c(COc2cccc(C)c2C)c1 (centres undefined)	.	-14.9%	-25.2%	.	.
CC(C)NC(=O)CC(=O)N/N=C/c1cccs1	-4.4%	25.0%	-2.2%	-1.4%	14.1µM*
CCCC[C@H]1CCCO[C@@](C(=O)NCc2cc(C)n(C)n2)(C(F)(F)F)C1	.	40.3%	14.2%	.	.
N#CC1=C(N)SC(N)=C(C#N)C1c1ccoc1	.	.	.	.	7.08µM*
COc1cc(/C=N/NC(=O)Nc2ccccc2)ccc1OC(C)=O	-9.3%	2.3%	-10.5%	-6.1%	21.7%
CCCCCCC/C=C\CCCCCCCCC(=O)O	.	28.2µM*	?	?	?
C(=C\c1ccnc2ccccc12)/c1ccc(N2CCN(c3ccc(/C=C/c4ccnc5ccccc45)cc3)CC2)cc1	.	9.8%	-4.7%	.	.
Cc1ccc(C)c(Nc2nc3ccc(C)cc3n3cnnc23)c1	1.6%	120.6%	-10.8%	-1.7%	33.0%
O=c1cc(-c2ccc(O)cc2)oc2ccccc12	-16.9%	29.7%	0.1%	-2.4%	28.2µM*
O=C(COC(=O)c1ccc([N+](=O)[O-])o1)NCc1ccc(F)cc1	15.0%	?	-25.2%	89.1µM*	.
Cc1occc1C(=O)NCc1cccc(CNC(=O)c2ccoc2C)c1	39.8µM*	15.8µM*	31.6µM*	3.55µM*	22.4µM*
O=C(Nc1nnc(SCc2cccnc2)s1)C1CC(=O)N(c2ccc(F)cc2)C1 (centres undefined)	?	?	-9.0%	?	?
NCC(O)COc1cccc2ccccc12 (centres undefined)	.	.	6.6%[19.4 µM]	.	.
Cc1c(OCC(N)=O)ccc2c(-c3ccccc3)cc(=O)oc12	50.1µM*	39.8%	-0.9%	?	-11.8%
CCC(=O)N(Cc1cc(=O)[nH]c2ccccc12)c1ccccc1	1.7%	14.7%	-12.3%	1.4%	29.1%
CC[C@H](C)[C@H](NC(=O)[C@H](CO)NC(=O)[C@H](C)NC(=O)[C@H](C)NC(=O)[C@H](CCC(N)=O)NC(=O)[C@H](CCCCN)NC(=O)[C@H](CCCN=C(N)N)NC(=O)[C@@H](N)CS)C(=O)N[C@@H](CCCCN)C(=O)N[C@H](C(=O)N[C@@H](C)C(=O)N[C@H](C(=O)N[C@@H](CO)C(=O)O)C(C)C)C(C)C	.	.	9.6%[60.1 µM]	.	.
COc1cc(NC(=O)Cn2c(-c3cncs3)nc3ccccc32)cc(OC)c1OC	4.1%	-4.5%	-2.3%	-14.3%	-1.0%
O=C(CSc1nc(O)cc(=O)[nH]1)Nc1ccc2c(c1)CCC2	?	15.8µM*	79.4µM*	-17.0%	?
COc1ccc2c(CC(=O)N3CCN(S(=O)(=O)c4ccc(F)cc4)CC3)coc2c1	-27.6%	?	?	31.6µM*	.
O=C(Nc1nc2c(F)c(F)c(F)cc2s1)c1ccco1	-5.5%	11.9%	0.2%	-10.8%	-16.2%
SMILES	WRN helicase inh	POLI inh	POLK inh	Pol eta inh	Pol beta inh
O=C(COC(=O)CCC1CCCC1)Nc1nc2c(F)c(F)c(F)cc2s1	-3.8%	0.1%	0.0%	-11.6%	1.3%[57.1 µM]
Cc1cc(C)n(CCc2nc(-c3ccc(C)o3)cs2)n1	-6.7%[11.6 µM]	?	-23.1%	15.8µM*	50.1µM*
COc1cc2c(c(OC)c1OC)-c1c(cc(OC)c(OC)c1OC)CC(C)C(C)C2 (centres undefined)	.	.	-4.5%[60.1 µM]	.	.
Oc1ccc(Br)cc1/C=N/n1c(-c2ccccc2)n[nH]c1=S	-8.2%	?	-24.1%	-6.5%	5.5%
CN(Cc1ccsc1)C(=O)CCc1nnc(CCCc2ccccc2)o1	-11.5%	7.1%	-9.7%	-7.0%	-10.2%
C(=NN=C(NN=Cc1cccs1)NN=Cc1cccs1)c1cccs1	-4.0%	79.4µM*	-3.2%	-5.6%	.
O=C(Nc1ccc(N2CCN(c3ccc(O)cc3)CC2)cc1)Oc1ccccc1	-4.4%	5.0%	-8.4%	-6.2%	28.2%
O=C(CBr)c1ccc(Oc2ccc(C(=O)C[n+]3ccccc3Cl)cc2)cc1	.	?	-7.4%	.	.
CC/C(=C\c1ccc(C(=O)OC)cc1)c1cc(OC)cc2oc3ccccc3c12	.	26.2%	8.3%	.	.
COc1cc(C=C2C(=O)C=CC2=O)ccc1O	10µM*	.	.	.	.
